Bioassay records from PubChem BioAssay.
Y pestis TopoI – Y. pestis Topo-I inhibition via cleavage products | activity, % at 10 µM | Y. pestis Topo-I cleavage product accumulation, plate reader | 360,000 compounds, 0.064% hits | AID 504884; in the data active means activity above about 50%, passing the limit was not always enough
BJeLR lethal – kills HRASV12-expressing BJeLR cells | BJeLR (HRASV12) viability, CellTiter-Glo ATP luminescence, 48 h | 300,000 compounds, 0.17% hits | inhibition, % (concentration not given with the values); in the data active means inhibition above about 50%
PfHsp40 yeast – compounds rescuing yeast from Plasmodium falciparum HSP40 toxicity; S. cerevisiae expressing PfHsp40, growth rescue, ATP luminescence; growth rescue, % at 12.5 µM; AID 504582; 340,000 compounds, 0.68% hits; in the data active means growth rescue above about 28%, passing the limit was not always enough;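 further: yeast W303a lacking pdr1 and pdr3 grown in galactose medium; growth measured after three days at 30 °C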
ugtP null kill – growth inhibition of S. aureus ugtP deletion strain; S. aureus RN4220 ugtP deletion, OD600 growth, 16 h; growth inhibition, % (concentration not given with the values); 330,000 compounds, 0.54% hits; in the data active means growth inhibition above about 68%
Sa RN4220 lethal – kills Staphylococcus aureus RN4220; 330,000 compounds, 0.33% hits; S. aureus RN4220 growth, OD600, 16 h; inhibition, % (test concentration not listed); in the data active means inhibition above about 85%
PrP UTR inh – inhibition of PrP 5' UTR reporter expression | AID 488862 | 340,000 compounds, 0.35% hits | inhibition, % (concentration not given with the values) | cell-based PrP 5' UTR mRNA reporter, plate reader; in the data active means inhibition above about 52%
Large screens that a line does not name were inactive. Only some compounds are listed: those with a hit (about 1.4% of all), similar ones and a draw of the others.

CCN1CC2C3C(=O)N(C)C(=O)C3[C@](Cc3ccccc3)(C1=O)N2C(=O)c1ccc(C)cc1 (stereo partly drawn)	none (no result: Y pestis TopoI, BJeLR lethal, PfHsp40 yeast, PrP UTR inh)
CNC[C@H](Cc1ccccc1)NC[C@@H](Cc1cccc2ccccc12)NCCc1ccc(C)cc1	none (no result: ugtP null kill, Sa RN4220 lethal)
Cc1cc(C)cc(N2C(=O)NC(=O)/C(=C\c3cccn3-c3ccccc3)C2=O)c1	Y pestis TopoI 53 (no result: ugtP null kill, Sa RN4220 lethal)
COC(=O)C1=CC(C(=O)OC)C2C3=C(C(=O)[C@]2(C)NC(=O)c2ccccc2)C(C)n2c(=O)n(-c4ccccc4)c(=O)n2C3C1 (stereo partly drawn)	none (no result: Y pestis TopoI, BJeLR lethal, PfHsp40 yeast, PrP UTR inh)
CCN(CC)S(=O)(=O)c1ccc(/C(O)=C2/C(=O)C(=O)N(CCOC)C2c2ccccc2)cc1 (stereo not drawn)	PfHsp40 yeast 97
CCCCCCCCCCCCCCCC[n+]1cccc2ccccc21	ugtP null kill 97, Sa RN4220 lethal 99 (no result: BJeLR lethal)
O=C(NCCN1Cc2ccccc2C1=O)c1cccs1	none
CCOC(=O)C1C2COc3ccccc3C2N2C(=O)N(c3cccc(C)c3)C(=O)[C@]12C (stereo partly drawn)	none (no result: Y pestis TopoI, BJeLR lethal, PfHsp40 yeast, PrP UTR inh)
CCc1ccccc1NC(=O)NC(C(=O)O)C(C)C (stereo not drawn)	none (no result: Y pestis TopoI, BJeLR lethal, PfHsp40 yeast, PrP UTR inh)
CC(C)COc1ccc(-c2nn(-c3ccccc3)cc2/C=C2/SC(=S)N(CC(=O)O)C2=O)cc1	Sa RN4220 lethal 98
CC(C)c1ccc(-c2nnn(Cc3nc4ccccc4s3)n2)cc1	ugtP null kill 85
COc1ccc(C(=O)NC(=S)Nc2ccccc2N2CCCCC2)cc1[N+](=O)[O-]	ugtP null kill 94
O=C1/C(=C/c2ccncc2)CCC/C1=C\c1ccncc1	BJeLR lethal 68
COc1cc(/C=C/C(=O)Nc2ccc(OC)c(S(=O)(=O)N3CCOCC3)c2)ccc1OC(F)F	ugtP null kill 87 (no result: BJeLR lethal)
CC(Oc1ccc(Cl)cc1C(N)=O)C(=O)N1CCc2ccccc21 (stereo not drawn)	none (no result: BJeLR lethal)
Cc1cc(OCCOc2cccc3cccnc23)cc(C)c1Cl	none
COc1cc(C=NNC(=O)c2ccccc2)ccc1OS(=O)(=O)c1ccccc1	ugtP null kill 90 (no result: Y pestis TopoI, BJeLR lethal, PfHsp40 yeast, PrP UTR inh)
COc1ccc(C2c3ccc4ccccc4c3Oc3ncn(CCCN(C)C)c(=N)c32)cc1 (stereo not drawn)	BJeLR lethal 54 (no result: ugtP null kill, Sa RN4220 lethal)
COc1ccc(-n2c(O)c(C=NNS(=O)(=O)c3cc(C)ccc3C)c3ccccc3c2=O)cc1OC	none (no result: Y pestis TopoI, BJeLR lethal, PfHsp40 yeast, PrP UTR inh)
COc1ccc(-c2cc3nc(C)cc(N)n3n2)cc1	BJeLR lethal 51
O=C(NCc1ccccn1)C(=O)NCC1OCCN1S(=O)(=O)c1ccc(Br)cc1 (stereo not drawn)	none
COc1ccc(Cl)cc1CN1CCN(c2nc(C)cc(C)c2C#N)CC1	ugtP null kill 100, Sa RN4220 lethal 99
O=C1NC(=S)S/C1=C\c1ccc(SCc2ccco2)o1	none (no result: BJeLR lethal, ugtP null kill, Sa RN4220 lethal)
COc1ccccc1NS(=O)(=O)c1ccc(C(=O)N2CCCC(C(F)(F)F)C2)cc1 (stereo not drawn)	none (no result: BJeLR lethal)
Cc1ccc(Cn2c(SCC(=O)N3CC(=O)Nc4ccccc43)nc3ccccc3c2=O)cc1	none
Cc1ccc(S(=O)(=O)NC(C(=O)N2CCC3(O)CCCCC3C2)c2ccccc2)cc1 (stereo not drawn)	none (no result: Y pestis TopoI, BJeLR lethal, PfHsp40 yeast, PrP UTR inh)
CC(C(=O)CC(=O)OC(C)(C)C)C(O)c1ccccc1 (stereo not drawn)	none (no result: Y pestis TopoI, BJeLR lethal, PfHsp40 yeast, PrP UTR inh)
CCCCCCCCOc1ccc(C2CC(=O)NC2=O)cc1 (stereo not drawn)	PfHsp40 yeast 66, ugtP null kill 93
Cc1nc2ccccn2c1-c1csc(Nc2cccc(O)c2)n1	BJeLR lethal 55
Cc1cccc(OCCOC(=O)C2CCN(S(=O)(=O)c3cccs3)CC2)c1	PfHsp40 yeast 102
O=C(NCc1ccc2c(c1)OCO2)c1ccccc1	none
CCNC(=S)N/N=C(\C)c1ccc(N2CCOCC2)cc1	none (no result: ugtP null kill, Sa RN4220 lethal)
CC1NC(=O)NC1CCCCCC(=O)O (stereo not drawn)	none (no result: Y pestis TopoI, BJeLR lethal, PfHsp40 yeast, PrP UTR inh)
O=C(C1=CC(c2coc3ccccc3c2=O)CC(OCCCCO)O1)N1CCOCC1 (stereo not drawn)	none (no result: Y pestis TopoI, BJeLR lethal, PfHsp40 yeast, PrP UTR inh)
C=CCNC(=O)c1n[nH]c2c1CC(C(C)(C)CC)CC2 (stereo not drawn)	PfHsp40 yeast 96 (no result: BJeLR lethal)
O=C(C1CCN(C2CC(=O)N(c3cccc(Cl)c3)C2=O)CC1)N1CCCC1 (stereo not drawn)	PfHsp40 yeast 468 (no result: ugtP null kill, Sa RN4220 lethal)
O=C(Nc1cc(Cl)ccc1-n1cncn1)c1ccc([N+](=O)[O-])s1	ugtP null kill 101
CCc1ccc(/C=C2/SC(=S)N(CCC(=O)Nc3cccnc3)C2=O)cc1	BJeLR lethal 101.8
CCOC(=O)CSC1=NC(=O)/C(=C\c2ccc(Cl)cc2)S1	PfHsp40 yeast 40
CC1CN(C(C)CO)C(=O)c2cc(NS(=O)(=O)c3ccc(F)cc3)ccc2OC1CN(C)C(=O)NC1CCCCC1 (stereo not drawn)	none (no result: Y pestis TopoI, BJeLR lethal, PfHsp40 yeast, PrP UTR inh)
O=C(Nc1nnc(-c2ccc3c(c2)CCCC3)o1)c1ccc(Cl)cc1Cl	ugtP null kill 100, Sa RN4220 lethal 99
COc1cc(C=O)c(Br)cc1OCc1ccc(C)cc1	none
COc1cc2c(cc1OC)C(c1ccc(O)cc1)NCC2 (stereo not drawn)	PfHsp40 yeast 74
COC(=O)CN1C(=O)C2C(C)C3=C4C(CC(C(=O)OC)=CC(C(=O)OC)C4[C@](C)(NC(=O)c4ccccc4)C3=O)C2C1=O (stereo partly drawn)	none (no result: Y pestis TopoI, BJeLR lethal, PfHsp40 yeast, PrP UTR inh)
CCOC(=O)C1CCN(C2=NC(=O)/C(=C/c3ccc(Cl)cc3)S2)CC1	none
O=C(NC(=S)N1CCc2ccccc21)c1ccc(Br)o1	PfHsp40 yeast 36
O=C(Nc1ccccc1)N(CCN1CCOCC1)Cc1cccc(Cl)c1	Y pestis TopoI 73
CCOC(=O)C1=CCC2c3c(c4ccccc4n3C)C(=O)C1N2Cc1ccccc1 (stereo not drawn)	none (no result: Y pestis TopoI, BJeLR lethal, PfHsp40 yeast, PrP UTR inh)
O=C(C1CCN(C2CC(=O)N(c3ccc(Cl)cc3)C2=O)CC1)N1CCOCC1 (stereo not drawn)	none
O=C(COc1c(Br)cc(Br)c2cccnc12)N1CCCCC1	none
COC(=O)C1=C(c2ccc(F)cc2F)CC2CCC1N2C(=O)NCCNC(C)=O (stereo not drawn)	none (no result: Y pestis TopoI, BJeLR lethal, PfHsp40 yeast, PrP UTR inh)
FCCCOc1ccc(C=NOCc2ccc(Cl)cc2)cc1	ugtP null kill 85 (no result: Y pestis TopoI, BJeLR lethal, PfHsp40 yeast, PrP UTR inh)
COC(=O)c1ccc(/C=C2/SC(=S)N(CCC(=O)NCCCN3CCOCC3)C2=O)cc1	none
CC(C)=CCc1c(-c2ccc(O)cc2O)oc2cc3c(c(O)c2c1=O)C=CC(C)(C)O3	ugtP null kill 97, Sa RN4220 lethal 96 (no result: Y pestis TopoI, PfHsp40 yeast, PrP UTR inh)
Cc1cccc2c1NC(=O)/C2=C\C(=O)c1cccs1	ugtP null kill 98, Sa RN4220 lethal 97
COc1ccc(OCC(O)CN(C)C(=O)C=Cc2cccc([N+](=O)[O-])c2)cc1 (stereo not drawn)	none (no result: Y pestis TopoI, BJeLR lethal, PfHsp40 yeast, PrP UTR inh)
